# Screening data deposited in PubChem by several laboratories.
# The list is not random: actives were taken first. Their share in the collection is about 12%.
# hDAT+cocaine: changed hDAT dopamine uptake under cocaine IC80, either direction, primary screen, cocaine antagonist project, cell-based, LLC-PK1 hDAT, [14C]-dopamine uptake, MLSMR; Sodium-dependent dopamine transporter (Homo sapiens), Q01959; LLC-PK1 hDAT cells, [14C]-dopamine uptake with cocaine IC80; actives deviate in either direction; B-score at 10 µM; 110,000 tested, 1.3% active; AID 449768, 2010;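 active = Z score or B-score, a plate-position-corrected score, falls beyond the plate's 99.7% confidence bounds, in either direction; inactive = both scores lie inside the 99.7% bounds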;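 note: scored against the spread of the other compound wells on the same plate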
# Cav32 inh: Cav3.2 calcium influx blockers – cell-based, Fluo-4 calcium fluorescence, FDSS, MLSMR library, primary screen; Voltage-dependent T-type calcium channel subunit alpha-1H (Homo sapiens), O95180; Cav3.2-expressing cells; hits give low values; B-score at 10 µM; 100,000 tested, 4% active; AID 449739, 2010;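 active = single-dose well whose peak fluorescence ratio is a statistical outlier from its plate by either plate-standardised score or position-corrected B-score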
# D1 mod: D1 CRE-luciferase signal change, two-sided – cell-based, HEK293 D1, dopamine EC30, D1 allosteric modulator project, primary screen. dopamine EC30 potentiation; actives deviate in either direction. B-score at 10 µM. AID 641, 2007. D(1A) dopamine receptor (Homo sapiens), P21728. 58,000 tested, 5.9% active;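 active = luminescence count or its row- and column-corrected plate score outside the 99.7% band of the plate's sample wells, on either side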
# PostGolgi yeast: phenotypic screen on post-Golgi transport, primary screen; post-Golgi transport phenotypic cell assay; inhibition, % at 10 µM; 98,000 tested, 0.9% active; AID 739, 2007;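 note: yeast cells grown in 1536-well plates; yeast grown about 18 h at 30C before absorbance read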
# PLAP activator: PLAP enzyme activators, biochemical, luminescence, HTS. 96,000 tested, 1.2% active. purified PLAP enzyme, luminescent substrate read-out; hits give high values. activation fold at 20 µM. Alkaline phosphatase, placental type (Homo sapiens), P05187. AID 696, 2007; in the data active = activation fold above about 2
# Target sequence (P05187 whole entry, looked up): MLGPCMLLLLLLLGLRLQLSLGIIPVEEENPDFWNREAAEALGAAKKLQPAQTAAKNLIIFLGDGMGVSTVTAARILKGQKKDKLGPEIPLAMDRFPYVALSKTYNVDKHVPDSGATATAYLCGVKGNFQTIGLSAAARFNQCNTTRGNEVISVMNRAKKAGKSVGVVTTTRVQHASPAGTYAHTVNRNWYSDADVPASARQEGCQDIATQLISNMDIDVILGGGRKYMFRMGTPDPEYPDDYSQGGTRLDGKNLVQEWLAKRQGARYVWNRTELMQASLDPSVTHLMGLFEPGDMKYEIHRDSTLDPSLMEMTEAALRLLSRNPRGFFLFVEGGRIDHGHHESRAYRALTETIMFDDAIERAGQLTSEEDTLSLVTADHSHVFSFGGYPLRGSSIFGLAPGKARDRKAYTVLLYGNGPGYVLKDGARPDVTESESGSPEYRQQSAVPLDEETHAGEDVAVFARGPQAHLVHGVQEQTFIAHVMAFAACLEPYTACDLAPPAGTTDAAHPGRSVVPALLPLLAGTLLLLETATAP
# PostGolgi ctrl: growth inhibition of yeast control strain, primary screen, counter-screen for post-Golgi transport modulator project. 98,000 tested, 5% active. inhibition, % at 10 µM. AID 738, 2007. efflux-deficient yeast background strain, growth absorbance A615, 16 h
# An asterisk follows results filed as active; x = not tested or not shown. Cut-off read from the data, not from the text of the source, unless noted: active = inhibition above about 30%; inactive = the rest.
SMILES,hDAT+cocaine,Cav32 inh,D1 mod,PostGolgi yeast,PLAP activator,PostGolgi ctrl
CCOC(=O)C1CCN(C(=O)Cc2cccs2)CC1,-0.77,0.27,0.12,-4,0.9,36*
Nc1ncc(-c2nnnn2-c2ccc(Cl)cc2)c(-c2ccc(Cl)cc2)n1,-0.25,-0.079,x,-10,0.8,36*
O=C(NCC(=O)N(Cc1cccs1)C(C(=O)NC1CCCC1)c1ccncc1)c1ccco1 (stereo not drawn),0.57,0.53,-0.96,-11,1.9,5
CCN(CC)CCn1c(NCc2nc3ccccc3n2Cc2ccccc2)nc2ccccc21,0.84,-4.2*,x,13,4.5,23
COc1ccccc1-c1nc(C(N)=O)c2[nH]c(=O)n(-c3cccc(C)c3)c2n1,0.94,-0.52,2.7,3,1.4,10
Cc1ccc(S(=O)(=O)Nc2ccc(Br)cc2/C=N/n2cnnc2)cc1,1.1,-0.33,x,4,1.5,4
N#C/C(=C\c1cn(CCOc2ccccc2)c2ccccc12)C(=O)NCC1CCCO1 (stereo not drawn),-0.13,-4.4*,x,6,1.4,17
CC(=O)Nc1ccc(N2CCCCC2)c(C(=O)Nc2cccc(C)c2)c1,1.8,-0.62,x,-17,1,31*
O=C(Nc1ccccn1)C(=O)N1CCCCC1,0.56,-0.43,x,x,x,x
CCn1c(Cc2ccc(OC)cc2)nnc1SCC(=O)NC1CCCCC1,0.56,0.81,0.01,7,0.9,31*
COc1ccccc1C(=O)Nc1sc2c(c1C(=O)NCc1ccco1)CCCC2,0.93,0.29,x,-6,1.5,8
Cc1cnn(-c2ccc3nnc(-c4ccc(Br)cc4)n3n2)c1,0.79,-0.51,0.79,14,0.9,6
CN1CCC(=NNC(=O)CSCc2ccccc2)CC1,0.25,0.14,x,-4,0.9,39*
Cc1cc(-c2ccccc2)nc(N(C)NC(=O)c2c(F)cccc2F)c1S(C)(=O)=O,-0.049,-1.7,x,4,1.7,30*
Cc1ccc(S(=O)(=O)NCCCN2CCOCC2)cc1C,-0.28,0.54,x,2,x,-4
CCOC(=O)C1=C(CN2c3ccccc3CC2C)NC(=O)NC1c1ccccc1 (stereo not drawn),-0.35,-7.8*,x,1,0.9,33*
Cc1cccc(/C=c2\s/c(=C\C(=O)C(C)(C)C)[nH]c2=O)c1,-0.35,-3.7,x,-4,1.1,36*
CCS(=O)(=O)c1ccc(S(=O)(=O)CC)s1,-0.38,1.4,0.11,14,1,5
COc1ccc(S(=O)(=O)Cc2ccc(C(=O)N3CCN(C(=O)c4ccco4)CC3)o2)cc1,0.64,0.28,-0.0056,-6,0.9,4
Clc1ccc(Cl)c(-c2nn3c(COc4ccccc4)nnc3s2)c1,-0.58,2.2,2.8,-2,0.9,-2
CCOc1ccc(C2/C(=C(/O)c3ccc(Cl)cc3)C(=O)C(=O)N2CCCN(C)C)cc1OC (stereo not drawn),x,x,0.31,x,1.1,x
CC1CCN(C(C(=O)Nc2ccc3c(c2)OCO3)c2ccccc2)CC1 (stereo not drawn),-1.4,x,-2.4,-1,2.2*,5
Cn1c(CNc2ccccc2O)nc2ccccc21,-0.72,0.39,0.41,-3,2.4*,7
CN1CCN(c2ccccc2NC(=O)c2ccc(OCc3ccccc3)cc2)CC1,2.6*,-1.8,-4.6*,-1,1.6,14
C=CCn1c(C)cc(C(=O)CSc2nc3ccccc3[nH]2)c1C,-0.21,-2.4,x,-7,1.3,10
SMILES,hDAT+cocaine,Cav32 inh,D1 mod,PostGolgi yeast,PLAP activator,PostGolgi ctrl
CC(C)(C)S(=O)(=O)c1c(C(=O)O)cccc1C(=O)O,-0.016,0.57,0.11,4,1.1,1
COc1ccc(OCc2ccc(C(=O)N3CCOCC3)cc2)cc1,0.4,0.64,x,x,x,x
O=S(=O)(Cc1ccccc1)N1CCN(Cc2ccc3c(c2)OCO3)CC1,-1,0.023,-0.016,2,0.9,14
Clc1ccccc1OCCCCn1ccnc1,0.036,0.53,-0.19,-3,0.9,-1
Nc1nnc(-c2ccco2)s1,-1,0.28,0.75,-6,1,3
Cn1c(N2CCOCC2)nc2c1c(=O)n(Cc1ccc(Cl)c(Cl)c1)c(=O)n2C,1.3,-1.2,x,-10,1.5,40*
Cc1ccc(Oc2ccc(-c3nc(N)nc(N)n3)cc2)cc1C,0.084,1.5,x,-2,0.8,50*
C/C(=N\N=C(/N)SC1CC(=O)N(c2ccc(Cl)c(Cl)c2)C1=O)c1cccs1 (stereo not drawn),0.81,0.18,x,102*,1.2,57*
O=c1c(CN2CCN(Cc3ccccc3)CC2)coc2ccc(Cl)cc12,1.1,1.1,-0.67,-5,1.5,4
CCOc1ccccc1NC(=O)c1ccccc1-c1nc(-c2ccccc2OC)no1,0.33,-4.7*,-2.5,-12,1.3,24
CN1C(=O)CC(NNC(=O)c2ccccc2)C1=O (stereo not drawn),-1.3,0.46,x,8,1,16
CNc1nc(-c2ccccn2)nnc1-c1ccccc1,-0.069,-0.36,x,14,1.4,10
CCOC(=O)C1CCCN(CC(=O)NC2=Nc3ccccc3N=C(C)C2c2ccccc2)C1 (stereo not drawn),-1.2,-6.2*,-1.8,-3,1.6,14
O=C(Nc1c(C(=O)O)[nH]c2ccccc12)NC1CCCCC1,-2.1*,0.43,-0.51,15,1.1,-5
CC/C(=N\n1nnnc1Nc1ccccc1)c1ccccc1,1.2,-5.7*,x,x,x,x
CCCOc1ccccc1N/C(=N/c1nc(C)cc(C)n1)NC(=O)Nc1ccc(Cl)cc1,0.9,-0.23,x,-4,1.2,0
COc1ccc(C)cc1NC(=O)C(C)N(c1ccc(C)cc1)S(C)(=O)=O (stereo not drawn),2.7*,-0.23,x,-3,1.1,15
CC(C)CC(=O)Nc1nc(=S)ss1,0.037,-5.6*,x,-6,1,9
CCC1(C)CC(CCNS(=O)(=O)c2ccc(C)cc2)(c2ccc(C)cc2)CCO1 (stereo not drawn),2.5,-5.3*,x,5,1.4,21
N#Cc1nc(COc2ccc(-c3ccccc3)cc2)oc1NCCCN1CCOCC1,1.9,-1.9,-1.3,78*,1.7,16
COc1ccccc1NC(=O)CN1C(=O)C2(OCCCO2)c2ccccc21,-0.13,0.96,-2.6*,-5,0.9,5
CCOC(=O)CSc1nnc(CNc2cccc(Cl)c2)n1C,-0.43,1.1,x,x,x,x
CCOC(=O)CSc1nnc(C)n1N,0.063,-0.47,-0.72,-7,1.3,5
CCN(CCNC(=O)C1CCN(Cc2nc(-c3ccc(Cl)cc3)oc2C)CC1)c1ccccc1,0.0084,-8.4*,0.99,3,1.9,23
